# Data published in PMC4336329 (PLoS ONE, 2015).
# The campaign covered roughly 310,000 compounds. About 14,000 (4.5%) showed an effect of 50% or more. Effects have a minus sign here. The entries come from a sample that favours strong results as a whole.
# Biological target: human ether-à-go-go-related gene (hERG) potassium channel (human, UniProt Q12809)
# Test: primary screen, population patch clamp on CHO cells stably expressing hERG; higher = less effect of the substance
# 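Also: peak tail current of the secondary pulse compared with the same well before compound.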
# human ether-à-go-go-related gene (hERG) potassium channel, sequence (Q12809 whole entry, looked up): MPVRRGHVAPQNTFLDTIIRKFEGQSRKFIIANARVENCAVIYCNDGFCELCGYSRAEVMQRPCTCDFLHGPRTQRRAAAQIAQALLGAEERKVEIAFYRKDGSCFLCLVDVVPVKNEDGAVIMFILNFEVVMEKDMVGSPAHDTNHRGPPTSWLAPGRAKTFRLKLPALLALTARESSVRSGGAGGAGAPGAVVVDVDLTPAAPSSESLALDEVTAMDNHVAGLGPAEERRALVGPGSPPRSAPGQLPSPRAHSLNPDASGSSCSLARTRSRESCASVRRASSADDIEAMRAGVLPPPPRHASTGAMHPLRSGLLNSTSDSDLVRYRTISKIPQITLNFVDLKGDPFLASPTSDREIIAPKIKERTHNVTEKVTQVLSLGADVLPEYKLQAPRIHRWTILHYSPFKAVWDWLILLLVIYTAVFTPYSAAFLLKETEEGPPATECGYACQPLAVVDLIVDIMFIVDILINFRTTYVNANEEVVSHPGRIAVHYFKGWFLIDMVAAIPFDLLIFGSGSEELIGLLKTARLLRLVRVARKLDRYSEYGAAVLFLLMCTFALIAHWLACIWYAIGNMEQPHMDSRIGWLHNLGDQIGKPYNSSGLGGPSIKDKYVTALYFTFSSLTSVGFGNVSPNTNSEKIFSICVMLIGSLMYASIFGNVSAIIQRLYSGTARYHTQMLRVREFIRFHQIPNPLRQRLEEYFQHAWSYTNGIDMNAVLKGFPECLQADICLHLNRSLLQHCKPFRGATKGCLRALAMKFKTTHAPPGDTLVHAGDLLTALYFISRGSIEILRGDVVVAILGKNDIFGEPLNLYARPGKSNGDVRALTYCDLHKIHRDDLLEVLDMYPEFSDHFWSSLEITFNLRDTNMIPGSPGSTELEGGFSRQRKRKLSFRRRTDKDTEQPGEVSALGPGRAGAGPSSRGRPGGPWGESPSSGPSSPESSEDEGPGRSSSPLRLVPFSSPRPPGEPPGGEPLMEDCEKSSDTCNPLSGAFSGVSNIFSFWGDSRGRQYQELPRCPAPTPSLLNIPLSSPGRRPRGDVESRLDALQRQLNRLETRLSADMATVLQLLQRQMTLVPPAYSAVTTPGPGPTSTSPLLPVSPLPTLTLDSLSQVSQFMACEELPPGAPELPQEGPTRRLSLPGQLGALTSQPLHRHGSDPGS
row,Structure (SMILES),"hERG current change (%, negative = inhibition) at 10uM [%]"
1,Cc1cccc(CCNC(=O)CCNS(=O)(=O)c2cc(Br)cnc2N)c1,-5.7
2,Cc1ccc(N(CC(O)CN(C)C)S(=O)(=O)c2ccccc2)cc1.Cl (centres unmarked),-68.1
3,CCCCCCCn1c(=N)n(CC(O)c2ccco2)c2ccccc21.Cl (centres unmarked),-86.9
4,Cc1ccc(SCC(=O)OCC(=O)N2CCN(C(=O)c3ccco3)CC2)c(C)c1,-41.6
5,Cc1cc(S(=O)(=O)NCC(C)C)ccc1OCC(=O)NCC1CCCO1 (centres unmarked),8.03
6,CS(=O)(=O)N1CCN(c2ccccc2NC(=O)Cc2ccc(Cl)cc2)CC1,-38.4
7,O=C(c1ccc2ccccc2n1)N1CCN(c2ccccc2O)CC1,-0.197
8,CCN(CCCNC(=O)C1CCN(S(=O)(=O)c2cccc3nonc23)CC1)Cc1ccccc1,-57.2
9,COc1cc(/C=C2/SC(=S)N(CCC(=O)Nc3ccccc3)C2=O)cc(OC)c1OC,13.8
10,CSc1ccc(CN(C)CC(=O)N(C)CC(=O)Nc2ccccc2Br)cc1,-56.9
11,Br.C=CCn1c(=N)n(CC(=O)c2cccc([N+](=O)[O-])c2)c2ccccc21,-56.7
12,C=CCNC(=O)c1nn2cccnc2c1Cl,12.7
13,COc1ccc(/C(O)=C2/C(=O)C(=O)N(CCCC(=O)O)C2c2ccc(OC)cc2)cc1 (centres unmarked),11.7
14,CC1CCCN(S(=O)(=O)c2ccc3oc(=O)ccc3c2)C1 (centres unmarked),-19.4
15,COc1cc2c3c(c1OC)C1(C=CC(=NO)C=C1)CC3N(C(C)=O)CC2 (centres unmarked),13.8
16,COc1ccc(CC(=O)NCc2nnc(SCC(=O)Nc3nccs3)n2C)cc1,17.3
17,COc1ccc(-c2cc(C#N)nc(N3CCN(c4ccccc4)CC3)n2)cc1,3.41
18,Cc1ccc(NCc2nnc(SCC(=O)c3ccccc3)n2Cc2ccco2)c(C)c1,-7.53
19,Cc1ccc(N2CCN(CC(O)COc3cccc4ccccc34)CC2)cc1 (centres unmarked),-25.1
20,CN(C)CCCN(C(=O)c1ccc(C(=O)c2ccccc2)cc1)c1nc2cc3c(cc2s1)OCO3.Cl,-56.3
21,CC(C)CN1CCN(Cc2cnc(-c3ccc(Cl)cc3)nc2)CC1CCO (centres unmarked),-67.2
22,COc1cc(OC)cc(C(=O)NNC(=O)c2ccc(-n3cncn3)c([N+](=O)[O-])c2)c1,5.46
23,COc1cccc(C(=O)C2CCCN(C3CCOCC3)C2)c1 (centres unmarked),-50.4
24,Cc1cc(C)c2c(=O)[nH]n(C(C)C)c2n1,7.27

row,Structure (SMILES),"hERG current change (%, negative = inhibition) at 10uM [%]"
1,Fc1ccc(NC(=S)N/N=C/c2cccc(Br)c2)c(F)c1,3.9
2,Cc1nc(C(C)NC(=O)c2cc(COc3ccc(F)c(F)c3)on2)cs1 (centres unmarked),-11.2
3,CN1CCN(c2ccc(S(=O)(=O)N3CCOCC3)cc2NC(=O)CC(C)(C)C)CC1,8.55
4,CC(=O)c1c(C)oc2ccc(NS(=O)(=O)c3ccc(F)cc3C)cc12,-13.8
5,CCC(c1nnnn1CS(=O)(=O)c1ccc(C)cc1)N1CCN(c2nc3ccccc3s2)CC1 (centres unmarked),-4.38
6,O=C(c1ccc(Br)o1)N1CCN(CCOc2ccccc2)CC1,-54.1
7,CC(C)OCCCn1c(SC(C)C(=O)NCC2CCCO2)nc2cc(Cl)ccc2c1=O (centres unmarked),-20.6
8,CCOc1ccc(CNc2ccc3c(c2)ncn3C)cc1,-46.6
9,COCCn1c(SCC(=O)Nc2c(C)n(C)n(-c3ccccc3)c2=O)nc2ccccc2c1=O,-19.6
10,CCN(CC)c1ncnc2sc(C(=O)N3CCN(c4ccccc4)CC3)c(C)c12,-50.2
11,O=C(Cc1ccccc1F)OCC(=O)N1CCN(C(=O)c2ccco2)CC1,-22.6
12,COc1nnc(-c2ccc(N3CCOCC3)c(NC(=O)c3ccccc3)c2)c2ccccc12,-19.5
13,COc1ccc(-c2cc(C(F)(F)F)c3c(N)c(C(=O)NCCSC)sc3n2)cc1,-10.7
14,Cc1cccc(NC(=O)CN(c2ccc(C(C)C)cc2)S(=O)(=O)c2c(C)nn(C)c2C)n1,-12.2
15,CCN(CC)S(=O)(=O)c1ccc(Cl)c(C(=O)Nc2cc(C)nn2-c2ccccc2)c1,-26.3
16,CN(Cc1ccccn1)C(=O)C1CCC(=O)N(Cc2cccc(C(F)(F)F)c2)C1 (centres unmarked),-15.7
17,O=C(c1cccn2c(=O)c3ccccc3nc12)N1CCN(c2ccccn2)CC1,-53
18,CCOC(=O)N1CCN(c2c(N3CCc4ccccc4C3)c(=O)c2=O)CC1,-34.8
19,CCN(CC(=O)Nc1ccccc1Br)Cc1nc2ccccc2c(=O)[nH]1,-22.3
20,Clc1ccc2c(c1)C(OC1CN3CCC1CC3)c1ccccc1CS2.O=C(O)/C=C\C(=O)O (centres unmarked),-50.6
21,CCCCCCCCCCCCCCCC[N+](C)(C)CCN(Cc1ccc(OC)cc1)c1ncccn1.[Br-],-75
22,Cc1nc(-c2ccncc2)nc(NCCNc2ncccc2C(F)(F)F)c1Cl,6.57
23,CC(C)CNC(=O)c1ccccc1NC(=O)CCSc1ccccc1,-17.6
24,COc1ccc2cc3cc(C(=O)NCc4ccco4)oc3nc2c1,-9.75

row,Structure (SMILES),"hERG current change (%, negative = inhibition) at 10uM [%]"
1,Cc1cc(Cl)ccc1NC(=S)NCCCN1CCCC1=O,7.99
2,Cc1cc(C(F)F)n2ncc(C(=O)NCCc3ccc(Cl)cc3)c2n1,-45
3,CCOC(=O)c1ccc(NC(=O)c2cccc(C)c2[N+](=O)[O-])cc1,4.73
4,COC(=O)c1[nH]c2cc(OC)ccc2c1NC(=O)CCN1CCCC(C)(C)C1,-39.4
5,O=C(NCc1ccccc1Cl)c1cccc(NC(=O)c2ccccc2)c1,-8.78
6,CC(=O)Nc1ccccc1C(=O)N1CCN(Cc2ccccc2)CC1,5.02
7,CC1(OC(=O)C2CCCC2)C(=O)C=C2C=C(c3ccsc3)N(C3CCCCC3)C=C2C1=O (centres unmarked),-15.8
8,COc1ccc(/C=C/C2=NN(C)C(=O)CC2)cc1,13.4
9,CCCOc1ccc(N2C(=O)CC(N3CCOCC3)C2=O)cc1 (centres unmarked),-3.38
10,Brc1ccccc1OCCNCc1ccccc1.O=C(O)C(=O)O,-29.8
11,COc1ccc(-c2cn(-c3ccc(Br)cc3)c3[n+]2CCS3)cc1.[Br-],-66.7
12,O=C(c1ccc(COc2ccc(Cl)cc2Cl)o1)N1CCCC1,-43.1
13,COc1ccc(N(CC(=O)NC2CCCCC2)C(=O)c2ccc(C)s2)c(OC)c1,-18.1
14,Cc1nc2nc[nH]n2c(=O)c1CCC(C)C,4.34
15,CCOC(=O)c1c(CS(=O)(=O)c2ccccc2)n(C)c2cc(Br)c(O)cc12,5.4
16,COc1ccc(N2CCN(CC(O)COc3ccc(F)cc3)CC2)cc1.Cl (centres unmarked),-69.9
17,CCCCn1c(N)c(N(CCOC)C(=O)C2CC(=O)N(c3cccc(SC)c3)C2)c(=O)[nH]c1=O (centres unmarked),14.4
18,O=C1OC(C(=O)Nc2nccs2)Cc2ccccc21 (centres unmarked),12.7
19,CCOC(=O)Nc1cc(C)ccc1OC,11.2
20,Cc1ccc(-n2cnc3c(sc4nccc(N(C)C)c43)c2=O)cc1,-16.4
21,CCOc1ccc(CC(=O)NC2CCN(Cc3ccccc3)CC2)cc1,-6.23
22,CCn1c(SC(C)C(=O)NCC2CCCO2)nc2scc(-c3ccccc3)c2c1=O (centres unmarked),-28.7
23,CCOC(=O)CSc1nc(N)cc(=O)[nH]1,7.78
24,CCOc1ccc(C2C(C(=O)NC)=C(C)Nc3nc4ccccc4n32)cc1OC (centres unmarked),11.9

row,Structure (SMILES),"hERG current change (%, negative = inhibition) at 10uM [%]"
1,CC(Cc1ccccc1)[n+]1cc(/N=C(\[O-])Nc2ccccc2)on1 (centres unmarked),-17.4
2,O=C(COC(=O)c1cccc2ccccc12)NCCCc1ccccc1,0.562
3,O=C(O)CCN1C(=O)c2ccc(Oc3ccc([N+](=O)[O-])cc3)cc2C1=O,4.85
4,O=c1c(C=NCc2cccs2)c(O)n(C2CCCCC2)c(=O)n1C1CCCCC1,8.72
5,Cc1ccc2nc(Cl)c(CN(C(=O)c3cnccn3)C3CCCCC3)cc2c1,-24.7
6,N=c1c2c(ncn1CCN1CCOCC1)Oc1cc(O)ccc1C2c1ccccc1 (centres unmarked),-42.9
7,C/C(CC(=O)NCc1ccco1)=N\NC(=O)c1ccc([N+](=O)[O-])cc1Cl,10.5
8,Cc1ccc(Cc2c(C)nc3nc(SCC(=O)NCCCN4CCCC4)nn3c2C)cc1,-28.4
9,COc1ccc(Cn2c(C)nnc2-c2cnn(C)c2N)cc1,14.8
10,CCOc1ccc(S(=O)(=O)N(CC)CC(=O)NCc2cccnc2)cc1,-38
11,CCn1c(N2CCN(C(=O)C34CC5CC(CC(C5)C3)C4)CC2)nc2ccccc21,-37.9
12,COc1ccc(OCC(O)Cn2c(N3CCCCC3)nc3c2c(=O)[nH]c(=O)n3C)cc1 (centres unmarked),-5.73
13,COc1ccc(-n2cc(CNCCc3ncc(C)[nH]3)c(-c3ccccc3Cl)n2)cc1,-63.6
14,Cl.N[C@@H](Cc1c[nH]c2ccccc12)c1nnc(SCc2c(F)cccc2Cl)o1,1.99
15,COc1ccc(NC(=O)c2ccc3ccccc3c2)cc1,11
16,CCN(CC)CCCOC(=O)C(c1ccccc1)c1ccccc1.Cl,-56.5
17,COCCn1c(C(C)C)nc2oc3ccccc3c(=O)c2c1=O,3.05
18,C/C(=N/NC(=O)c1ccc(Br)o1)c1cccc(NC(=O)c2ccc(C)o2)c1,-67.6
19,O=C1CN(O)C=C2N=c3ccccc3=C2N1c1ccc([N+](=O)[O-])cc1,-26.6
20,CCCn1c(=O)c2sccc2n2c(CCCC(=O)NCc3cccnc3)nnc12,19.2
21,CS(=O)(=O)N(CC(=O)NCc1ccc2c(c1)OCO2)c1ccccc1,6.97
22,COc1ccc(C)cc1NC(=O)C1CCCN(S(=O)(=O)c2ccc3c(c2)CCCN3C(C)=O)C1 (centres unmarked),-2.38
23,Cc1ccc(C(=O)N/C(=C\c2ccc(C(C)C)cc2)C(=O)NCCCN2CCOCC2)cc1,-72.3
